Rows were chosen to be rich in hits. Some 3.3% of all compounds tested hit in one or more screens of this group.
RE007 growth inh = qHTS Assay for Inhibitors of the HIV-1 protein Vpr. Potency, µM (doses to about 92.2 µM), usual class: inhibitors. hit rate 0.21% among 360,000. S. pombe RE007 Vpr strain, BacTiter-Glo ATP luminescence, 24 h; active = well fitted falling curve with a large enough effect; inconclusive = small, poorly fitted or top-dose-only effect; inactive = no such curve, though single readings can be large or run the other way; also: nearly all actives have a fitted effect of over 50% in size
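Fission yeast RE007 carrying one integrated HIV-1 vpr copy, seeded at OD 0.01 in PMG+AL medium with 23 nL pinned compound. Grown 24 h at 30 degrees; viability read by BacTiter-Glo luminescence after 5 min.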
SARS PLpro yeast = qHTS of Yeast-based Assay for SARS-CoV PLP. S. cerevisiae expressing SARS-CoV PLpro, growth rescue. Potency, µM (doses to about 32.9 µM), usual class: activators. hit rate 0.19% among 330,000; calls by dose curve; also: nearly all actives have a fitted effect of over 55% in size
LmPK inhibitor = qHTS Assay for Inhibitors of Leishmania Mexicana Pyruvate Kinase (LmPK); purified LmPK, Kinase-Glo ATP luminescence, 1 h; Potency, µM (doses to about 57.5 µM), hits mostly inhibitors; hit rate 0.37% among 290,000
Target sequence (Q27686 whole entry, looked up): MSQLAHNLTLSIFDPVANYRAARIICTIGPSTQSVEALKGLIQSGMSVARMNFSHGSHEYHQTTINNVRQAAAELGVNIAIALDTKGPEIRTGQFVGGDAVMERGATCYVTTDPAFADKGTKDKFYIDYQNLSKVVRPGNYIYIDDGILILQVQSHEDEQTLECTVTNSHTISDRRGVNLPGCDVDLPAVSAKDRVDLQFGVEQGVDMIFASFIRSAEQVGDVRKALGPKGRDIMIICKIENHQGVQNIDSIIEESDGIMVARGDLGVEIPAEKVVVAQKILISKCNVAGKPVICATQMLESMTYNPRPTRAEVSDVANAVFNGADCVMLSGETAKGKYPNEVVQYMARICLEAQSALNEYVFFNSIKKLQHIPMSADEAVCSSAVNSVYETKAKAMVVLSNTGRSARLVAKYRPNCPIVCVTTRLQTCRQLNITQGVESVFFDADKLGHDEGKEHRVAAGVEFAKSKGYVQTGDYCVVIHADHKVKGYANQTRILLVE
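ATP generated from ADP (0.1 mM) and PEP (0.5 mM) by 0.1 nM LmPK over 1 h at room temperature (pH 7.2 imidazole buffer) was detected by coupled luciferase luminescence. Values were normalized to uninhibited and no-enzyme wells.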
Sm TGR inh = qHTS Assay for the Inhibitors of Schistosoma Mansoni Peroxiredoxins; purified TGR, DTNB reduction, TNB absorbance 405 nm; Schistosoma mansoni thioredoxin glutathione reductase (TGR), Q962Y6; Potency, µM (titrated, usually from 114 µM), hits mostly inhibitors; hit rate 3% among 360,000; also: nearly all actives have a fitted effect of over 60% in size
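Kinetic colorimetric format: TGR-catalysed, NADPH-driven DTNB reduction monitored via TNB absorbance. Enzyme dispensed at 20 nM; compound exposure 15 min at room temperature before reaction start.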
NS1 function inh = qHTS Assay for Inhibitors of Influenza NS1 Protein Function | Potency, µM (titrated, usually from 46.1 µM) | hit rate 0.4% among 270,000 | AID 2326, 2010; calls by dose curve; also: actives are rising curves; nearly all actives have a fitted effect of over 50% in size
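Recovery from NS1-induced slow growth read by OD600 in budding yeast switched to galactose assay medium (pH 6.0, -URA) at 1:100 dilution. Compound 23 nl per well; the matching strain lacking NS1 serves as control.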
Tb PYK inh = qHTS of Trypanosoma Brucei Inhibitors. pyruvate kinase (Trypanosoma brucei), Q57TT1. TbPYK enzyme, Kinase-Glo Plus ATP luminescence, 45 min. Potency, µM (doses to about 76.8 µM), usual class: inhibitors. hit rate 0.12% among 410,000. AID 624173, 2012; also: nearly all actives have a fitted effect of over 50% in size
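Screened from lowest to highest concentration, compounds were pinned into TbPYK/substrate mixtures, and ADP (130 uM final) was added. Plates sat at room temperature for 45 min prior to Kinase-Glo Plus detection by luminescence.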
Each line names hits and unclear results; the compound was inactive in the other large screens. Unless noted, calls follow the shape of the dose curve; as a rule, active = well fitted curve in the direction sought with a large enough effect; inconclusive = small, poorly fitted or top-dose-only effect, or another doubt; inactive = no such curve, though single readings can be large; an effect the other way counts as inactive or inconclusive.

COc1ccccc1NC(=O)c1sc2nc3c(c(C(F)(F)F)c2c1N)CN(C(C)=O)CC3	none (no result: RE007 growth inh, SARS PLpro yeast, LmPK inhibitor, NS1 function inh)
CC1CCc2cc(F)ccc2N1C(=O)CCl (configuration not stated)	Sm TGR inh 5.6µM (no result: NS1 function inh)
O=C(NCCc1csc2nc(-c3cccc(F)c3)nn12)c1ccc(Br)o1	none (no result: RE007 growth inh, SARS PLpro yeast, LmPK inhibitor, NS1 function inh)
Cn1c(=O)oc2cc(NC(=O)CCl)ccc21	Sm TGR inh 10µM
O=C(NCCSCc1ccco1)Nc1ccccc1	Sm TGR inh 35µM
COC(=O)c1cccnc1-n1c(=O)c2cccnc2n(CC(=O)Nc2cccc(C)c2)c1=O	none (no result: RE007 growth inh, SARS PLpro yeast, LmPK inhibitor, NS1 function inh)
COc1cccc2cc(C(=O)C3=C(O)C(=O)N(CCN4CCOCC4)C3c3ccc(Cl)cc3)oc12 (configuration not stated)	Sm TGR inh 40µM
O=C1N/C(=C/c2ccc(N3CCOCC3)o2)C(=O)N1c1ccccc1	Sm TGR inh 8.9µM, Tb PYK inh inconclusive
O=C(O)C1=C[C@H](c2ccc(C(F)(F)F)cc2)C[C@H](OCc2ccc(CO)cc2)O1	Sm TGR inh 50.1µM
COc1ccccc1CNc1nc(-c2ccco2)nn1C(=O)c1ccccc1[N+](=O)[O-]	Sm TGR inh 89µM (no result: RE007 growth inh, SARS PLpro yeast, LmPK inhibitor, NS1 function inh)
O=C1C(=O)N(CCCN2CCOCC2)C(c2ccc(F)cc2)/C1=C(/O)c1ccccc1 (configuration not stated)	Sm TGR inh inconclusive
c1ccc(C[n+]2csc3ccccc32)cc1	Sm TGR inh 4.47µM, Tb PYK inh inconclusive
CS(=O)(=O)c1ccc(C(=O)OCC(=O)NC23CC4CC(CC(C4)C2)C3)cc1[N+](=O)[O-]	Sm TGR inh 2.82µM
Cc1ccccc1OCC(=O)N/N=C/c1ccc([N+](=O)[O-])o1	Sm TGR inh inconclusive
Nc1nc(SCC(=O)N2CCN(c3ccc(F)cc3)CC2)n[nH]1	none (no result: LmPK inhibitor, NS1 function inh)
CCOC(=O)N1CCN(CCC(=O)Nc2cccc(F)c2)CC1	none (no result: RE007 growth inh, SARS PLpro yeast, LmPK inhibitor, NS1 function inh)
Cc1nnc(CN(C)C(=O)CC2C(=O)NCCN2Cc2ccccc2C)o1 (configuration not stated)	Sm TGR inh 28µM
Cc1ccn2c(c1)nc(=S)n2C(=O)c1ccccc1	LmPK inhibitor inconclusive
COC(=O)C1=C(CS(=O)(=O)c2ccc(C)cc2C)NC(=O)NC1c1ccc(C)cc1 (configuration not stated)	none (no result: RE007 growth inh, SARS PLpro yeast, LmPK inhibitor, NS1 function inh)
CC1=C(c2ccc(C)c(C)c2)S(=O)(=O)N=C1N1CCN(c2cccc(C(F)(F)F)c2)CC1	none (no result: RE007 growth inh, SARS PLpro yeast, LmPK inhibitor, NS1 function inh)
Cc1cc(C2(c3cc(C)c(O)c(C(=O)O)c3)OS(=O)(=O)c3ccccc32)cc(C(=O)O)c1O	none (no result: RE007 growth inh, SARS PLpro yeast, LmPK inhibitor, Sm TGR inh, Tb PYK inh)
Cc1cccc(CSc2nc(=O)c3c(n2C)NC(=O)CC3c2cc(F)cc(F)c2)c1 (configuration not stated)	none (no result: RE007 growth inh, SARS PLpro yeast, LmPK inhibitor, NS1 function inh)
C/C=C/c1ccc(Oc2nnnn2-c2ccc(C(=O)O)cc2)c(OC)c1	Sm TGR inh 35µM
COc1ccc(OCc2n[nH]c(=S)n2Cc2ccco2)cc1	Tb PYK inh 2.82µM
COc1cc(OC)c(OC)cc1CNc1cc(C)ccc1OC	Sm TGR inh 39.8µM
Cc1csc(CNC(=O)CC2C(=O)NCCN2Cc2ccc(F)cc2Cl)n1 (configuration not stated)	none
C#C[C@]1(O)CC[C@H]2C3CCC4=Cc5oncc5CC4(C)C3CCC21C (some centres not stated)	none (no result: RE007 growth inh, SARS PLpro yeast, LmPK inhibitor, Sm TGR inh, Tb PYK inh)
C=CCN1C(=O)N/C(=C/c2ccc(N3CCOCC3)o2)C1=O	Sm TGR inh 7.1µM (no result: RE007 growth inh, Tb PYK inh)
CC(C)c1cc(CNC(=O)CC2C(=O)NCCN2CC2CCCCC2)on1 (configuration not stated)	Sm TGR inh 50µM
COc1ccc(OC)c(N(CC(=O)NCc2ccccc2)S(=O)(=O)c2ccc(OC)c(OC)c2)c1	Sm TGR inh 25µM, NS1 function inh inconclusive
O=C(C1=C(O)C(=O)N(CCN2CCOCC2)C1c1ccc(Br)cc1)c1cc2ccccc2o1 (configuration not stated)	Sm TGR inh 32µM (no result: SARS PLpro yeast)
CC(=O)C1=C(O)C(=O)N(CCN2CCOCC2)C1c1ccccc1 (configuration not stated)	Sm TGR inh 32µM
COc1ccc(-c2cc3nc4n(c(=O)c3s2)CCC4)cc1	LmPK inhibitor 7.1µM
CN(CCc1cn[nH]c1)C(=O)CC1C(=O)NCCN1Cc1ccccc1C(F)(F)F (configuration not stated)	Sm TGR inh 35µM
